Hits are enriched below; roughly 4.4% of the tested compounds scored in any of these assays.
D1 PAM: human D1 dopamine receptor positive modulation | P21728 | potentiation, % at 10 µM | AID 504651 | actives 0.036% (n = 360,000) | HEK293 TREx D1 cells, calcium flux, dopamine EC20 potentiation; in the data active means potentiation above about 30%
Target sequence (P21728 whole entry, looked up): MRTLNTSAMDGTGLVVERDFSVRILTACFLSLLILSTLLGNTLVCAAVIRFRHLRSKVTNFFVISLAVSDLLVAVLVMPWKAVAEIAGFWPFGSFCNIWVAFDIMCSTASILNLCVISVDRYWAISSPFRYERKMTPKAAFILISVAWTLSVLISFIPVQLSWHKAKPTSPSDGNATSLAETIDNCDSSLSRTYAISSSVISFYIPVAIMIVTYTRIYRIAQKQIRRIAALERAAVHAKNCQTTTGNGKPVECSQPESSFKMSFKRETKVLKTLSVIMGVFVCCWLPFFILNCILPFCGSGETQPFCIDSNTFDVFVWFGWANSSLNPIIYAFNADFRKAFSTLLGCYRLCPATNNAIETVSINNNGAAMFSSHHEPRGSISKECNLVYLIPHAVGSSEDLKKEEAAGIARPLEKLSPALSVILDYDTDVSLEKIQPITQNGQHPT
USP1 inh: inhibitors of human USP1/UAF1 deubiquitinase. actives 0.23% (n = 390,000). recombinant USP1/UAF1, Ub-Rhodamine cleavage fluorescence. O94782. Potency, µM (titrated, usually from 57.1 µM), usual class: inhibitors. AID 743255; active means well fitted inhibition curve with a large enough effect; inconclusive means small, poorly fitted or top-dose-only effect; inactive means no such curve, though single readings can be large or run the other way; further: nearly all actives have a fitted effect of over 60% in size
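Step one: compound is pinned into 1nM USP1/UAF1 in HEPES pH 7.8 buffer with TCEP. Step two: 15 min room-temperature incubation. Step three: Ub-Rho (150nM final) starts cleavage, tracked by fluorescence over six one-minute reads.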
D1 antag: antagonists of human D1 dopamine receptor. P21728. HEK293 TREx D1 cells, calcium flux, dopamine EC80; active compounds read low. activity change, negative = inhibition, % at 10 µM. actives 3.2% (n = 360,000). AID 504652; in the data active means activity change below about -30%
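Tetracycline-induced HEK293 T-REx cells with force-coupled D1 receptor were loaded with a no-wash calcium dye. Compound was added after a 10 s baseline and read kinetically for 180 s; EC80 dopamine was then added and calcium flux followed another 180 s.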
D1 agonist: human D1 receptor agonism; HEK293 T-REx D1 cells, calcium flux, agonist mode; activation, % at 2 µM; actives 1% (n = 360,000); AID 504660
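Agonism was scored from calcium flux recorded over 180 s (1 read/s) after pintool compound addition, following a 10-cycle baseline. Cells were inducible force-coupled HEK293 TREx D1, plated overnight at 30 C and loaded with no-wash calcium dye.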
TRHR ag: TRH receptor (human) agonism | actives 0.18% (n = 360,000) | activation, % at 2 µM | TRHR cells, calcium flux fluo-8, FDSS agonist mode
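Steps: seed TRHR cells overnight; add fluo-8 no-wash Ca dye, RT 30 min–1.5 h; record 10 s baseline; pin-transfer compounds; monitor fluorescence 1 cycle/s for the agonist window. Calcium increases flag candidate agonists.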
TRHR PAM: allosterically enhances the human TRH receptor. enhancement, % at 2 µM. AID 493056. actives 0.66% (n = 360,000). P34981. TRHR cells, fluo-8 calcium fluorescence, EC20 TRH enhancement; in the data active means enhancement above about 30%
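Enhancer read-out: after compound pinning and an initial kinetic agonist-mode read, an EC20 of TRH (10 nM final) was injected and fluo-8 calcium signal (Ex 480/Em 530) followed at 1 s/cycle for 100 cycles in TRHR-expressing cells.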
A number is an active result; ! = not confirmed by another sample. Unless noted, no stated cut-off is given here; in the data, active means activation above about 30%; inactive means the rest.

How did CCc1ccc(N2C(=O)CC(c3cc(OC)ccc3OC)C3=C2COC3=O)cc1 (configuration not stated) do in these assays?
D1 PAM: inactive; USP1 inh: inactive; D1 antag: inactive; D1 agonist: inactive; TRHR ag: inactive; TRHR PAM: inactive

How did O=C(Nc1ccncc1)Nc1cccc(Cl)c1 do in these assays?
D1 PAM: inactive; USP1 inh: inactive; D1 antag: inactive; D1 agonist: inactive; TRHR ag: inactive; TRHR PAM: inactive

How did O=C(NCc1ccccc1Cl)c1cc2ccccc2o1 do in these assays?
D1 PAM: inactive; USP1 inh: inactive; D1 antag: -32.6; D1 agonist: 34.1; TRHR ag: inactive; TRHR PAM: inactive

Results for CCc1ccccc1Nc1cc(C(=O)NC2CCC(C)CC2)c2ccccc2n1 (configuration not stated) ?
D1 PAM: inactive; USP1 inh: inactive; D1 antag: inactive; D1 agonist: inactive; TRHR ag: inactive; TRHR PAM: inactive

Results for CCCCCCC(=O)Nc1ccc2nc3c(=O)n(C)c(=O)n(C)c3nc2c1C ?
D1 PAM: inactive; USP1 inh: inactive; D1 antag: inactive; D1 agonist: inactive; TRHR ag: inactive; TRHR PAM: inactive

Results for CCS(=O)(=O)N1CC(=O)N(c2cc(Cl)ccc2C)C(C)(C(=O)NC2CCCCCC2)C1 (configuration not stated) ?
D1 PAM: inactive; USP1 inh: inactive; D1 antag: inactive; D1 agonist: inactive; TRHR ag: inactive; TRHR PAM: inactive

Results for O=C(CN1CCN(c2cccc(C(F)(F)F)c2)CC1)NCc1ccccc1 ?
D1 PAM: inactive; USP1 inh: inactive; D1 antag: -45; D1 agonist: inactive; TRHR ag: inactive; TRHR PAM: inactive

How did CC1CCN(C(=O)Cn2ncc3c4ccccc4n(Cc4ccc(Cl)cc4)c3c2=O)CC1 do in these assays?
D1 PAM: inactive; USP1 inh: inconclusive; D1 antag: inactive; D1 agonist: inactive; TRHR ag: inactive; TRHR PAM: inactive

What do the screens show for `CCCC1(c2ccccc2)NC(=O)N(CC(=O)Nc2cc(S(=O)(=O)N3CCOCC3)ccc2Cl)C1=O` (configuration not stated)?
D1 PAM: inactive; USP1 inh: inactive; D1 antag: -30; D1 agonist: inactive; TRHR ag: inactive; TRHR PAM: inactive

How did Cc1ccc(CNC(=O)/C(C#N)=C\c2ccc(N(C)C)cc2)cc1 do in these assays?
D1 PAM: inactive; D1 antag: inactive; D1 agonist: inactive; TRHR ag: inactive; TRHR PAM: inactive

What do the screens show for `COc1ccc(CCNC(=O)c2ccc(Cl)c(S(=O)(=O)N(C)c3ccccc3)c2)cc1`?
D1 PAM: inactive; USP1 inh: inactive; D1 antag: -30.8; D1 agonist: inactive; TRHR ag: inactive; TRHR PAM: inactive

How did COc1ccc(NC(=O)CSc2nnc(Cc3cccn3C)n2CCc2ccccc2)c(OC)c1 do in these assays?
D1 PAM: inactive; USP1 inh: inactive; D1 antag: inactive; D1 agonist: inactive; TRHR ag: inactive; TRHR PAM: inactive

What do the screens show for `O=C(Nc1ccccc1N1CCN(C(=O)c2ccccc2)CC1)c1ccccc1Cl`?
D1 PAM: inactive; USP1 inh: inactive; D1 antag: -44.9; D1 agonist: inactive; TRHR ag: inactive; TRHR PAM: inactive

How did COc1cccc(NC(=O)Nc2ccccc2SC)c1 do in these assays?
D1 PAM: inactive; USP1 inh: inactive; D1 antag: inactive; D1 agonist: inactive; TRHR ag: inactive; TRHR PAM: inactive

Results for O=C(CN1C(=O)c2ccccc2C1=O)OCCOCCN=C1NS(=O)(=O)c2ccccc21 ?
D1 PAM: inactive; USP1 inh: inactive; D1 antag: inactive; D1 agonist: inactive; TRHR ag: inactive; TRHR PAM: inactive

What do the screens show for `COc1cc(Cl)c(C)cc1NC(=O)Cn1ncc2c(=O)oc3ccccc3c21`?
D1 PAM: inactive; USP1 inh: inactive; D1 antag: inactive; D1 agonist: inactive; TRHR ag: inactive; TRHR PAM: inactive

What do the screens show for `CCC(Oc1ccccc1-c1nnc(-c2ccccc2)o1)C(=O)Nc1ccc(C(C)=O)cc1` (configuration not stated)?
D1 PAM: inactive; USP1 inh: inactive; D1 antag: inactive; D1 agonist: inactive; TRHR ag: inactive; TRHR PAM: inactive

Results for COc1ccc(OC2CCN(S(=O)(=O)c3ccc(OC)cc3)CC2)cc1 ?
D1 PAM: inactive; USP1 inh: inactive; D1 antag: -36!; D1 agonist: 35; TRHR ag: inactive; TRHR PAM: inactive

How did COc1ccc(O)c(/C=C2/SC(=S)N(Cc3ccccc3)C2=O)c1 do in these assays?
D1 PAM: inactive; USP1 inh: inconclusive; D1 antag: inactive; D1 agonist: 40; TRHR ag: inactive; TRHR PAM: inactive

What do the screens show for `COc1cc(OC)cc(-c2c(-c3cccs3)c3cc(-c4ccc5[nH]ccc5c4)ccc3n2C)c1`?
D1 PAM: inactive; USP1 inh: inactive; D1 agonist: inactive; TRHR ag: inactive; TRHR PAM: 40

What do the screens show for `N#Cc1ccc(OC(=O)c2cc(-c3ccc(Cl)cc3)on2)cc1`?
D1 PAM: inactive; USP1 inh: inactive; D1 antag: -38; D1 agonist: inactive; TRHR ag: inactive; TRHR PAM: inactive

What do the screens show for `CC(=O)Nc1ccc(Sc2ncccc2C(=O)Nc2ccc(F)cc2)cn1`?
D1 PAM: inactive; USP1 inh: inactive; D1 antag: inactive; D1 agonist: 98.6; TRHR ag: inactive; TRHR PAM: inactive

What do the screens show for `CCN(CC)c1cc2c(cc1F)c(=O)c(S(=O)(=O)c1ccc(OC)cc1)cn2CC`?
D1 PAM: inactive; USP1 inh: inconclusive; D1 antag: inactive; D1 agonist: inactive; TRHR ag: inactive; TRHR PAM: inactive

Results for Cc1cccc(Cn2c(CN3CCCC(C)C3)nc3c2c(=O)n(C)c(=O)n3C)c1 (configuration not stated) ?
D1 PAM: inactive; USP1 inh: inactive; D1 antag: inactive; D1 agonist: inactive; TRHR ag: inactive; TRHR PAM: inactive

How did CC(C)(C)NC(=O)Cn1cc(S(=O)(=O)Cc2ccc(F)cc2)c2ccccc21 do in these assays?
D1 PAM: inactive; USP1 inh: inactive; D1 antag: inactive; D1 agonist: inactive; TRHR ag: inactive; TRHR PAM: inactive

Results for O=C(Nc1ccc(/C=C/c2nc3ccccc3o2)cc1)c1c(F)cccc1F ?
D1 PAM: inactive; USP1 inh: inactive; D1 antag: -42; D1 agonist: inactive; TRHR ag: inactive; TRHR PAM: inactive

Screening data (PubChem)
